According to PubChem BioAssay (Tox21):
A number with no mark means an inactive call. Inconclusive results are not listed. Entries that show only a call come without a potency. The source made the active and inactive calls. Unless noted, calls come from the whole dose curve.

Assays:
[1] = biological target: Thyrotropin receptor (Homo sapiens) (UniProt P16473); assay: qHTS assay to identify small molecule agonists of the thyroid stimulating hormone receptor (TSHR) signaling pathway (AID 1224843); note: nearly all actives have a fitted effect of over 45% in size
Outline: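 Agonist activity read as cAMP rise via d2/cryptate HTRF competition, 1 h room-temperature detection, in HEK293 cells expressing TSHR. Fifteen-point titrations, each run in triplicate, with a 30 min room-temperature incubation beforehand.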

[2] = qHTS assay to identify small molecule agonists of the hypoxia (HIF-1) signaling pathway - cell viability counter screen (AID 1224844); note: nearly all actives have a fitted effect of over 50% in size; note: potency is the fitted concentration of half-maximal effect
Outline: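 CellTiter-Glo luminescence read-out, 30 min RT, taken in the same wells as the beta-lactamase HRE reporter assay; HRE-bla ME-180 cells, 0.5% dialyzed FBS, 17 hr compound treatment at 37C, 5% CO2.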

[3] = qHTS assay to identify small molecule agonists of H2AX (AID 1224845; active = well fitted activation curve with a large enough effect in the signal ratio in the repeat runs, not every such curve was filed as active; the % refers to the signal ratio; note: potency is the fitted concentration of half-maximal effect)
Outline: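 Phospho-H2AX Ser139 measured by HTRF (ex 320 nm; em 665 and 620 nm) after 24 hr antibody incubation. Compounds, 15 concentrations, 0.76% DMSO, were applied to CHO-K1 cells for 3hr at 37C before lysis.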

[4] = qHTS assay to identify small molecule agonists of the hypoxia (HIF-1) signaling pathway (AID 1224846; active = well fitted activation curve with a large enough effect in the signal ratio in the repeat runs, not every such curve was filed as active; the % refers to the signal ratio)
Outline: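 Beta-lactamase FRET read-out (CCF4-AM substrate) from ME-180 cells carrying an HRE-driven bla reporter, after 17 hrs compound exposure at 37C/5% CO2. Cells were seeded at 2,000 per well in 0.5% dialyzed FBS medium and preincubated 5 hrs.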

[5] = qHTS assay to identify small molecule antagonists of the estrogen related receptor (ERR) signaling pathway from Tox21 library (AID 1224848; active = well fitted curve in the direction sought with a large enough effect in the repeat runs; an effect the other way counts as inactive or inconclusive; note: nearly all actives have a fitted effect of over 50% in size)
Outline: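 Luciferase luminescence (ONE-Glo, 30 min room temperature) was the read-out. Cells of the NTP-supplied ERR line, 2,000 per well, were given 6 h at 37 C before compound addition in DMSO and 18 h exposure at 37 C.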

[6] = qHTS assay to identify small molecule agonists of the estrogen related receptor (ERR) signaling pathway from Tox21 library (AID 1224849); settings: ERR reporter cell line, ONE-Glo luciferase, 18 h; at 92.4 µM (top of the series) unless noted; note: nearly all actives have a fitted effect of over 15% in size
Outline: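 Luminescence readout (ONE-Glo, 30 min RT) after 18 h compound exposure at 37 C of NTP-supplied ERR reporter cells; cells were plated 6 h before compound addition by pin tool.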

[7] = qHTS RealTime-Glo MT Cell Viability Assay in HepG2 cells - 24 hour (AID 1224867; active = well fitted curve in the direction sought with a large enough effect in the repeat runs; an effect the other way counts as inactive or inconclusive; note: nearly all actives have a fitted effect of over 50% in size)
Outline: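 HepG2 suspension premixed with RealTime-Glo reagents is plated at 600 cells per well and left 5 h at 37 C/5% CO2. Compounds in DMSO then go in, and bioluminescence reflecting viable cell number is recorded over 40 h.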

[8] = qHTS RealTime-Glo MT Cell Viability Assay in HEK293 cells - 32 hour (AID 1224868; active = well fitted curve in the direction sought with a large enough effect in the repeat runs; an effect the other way counts as inactive or inconclusive; note: nearly all actives have a fitted effect of over 50% in size; note: potency is the fitted concentration of half-maximal effect)
Outline: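 Reads taken at 0, 8, 16, 24, 32 and 40 h from the same wells. HEK293 cells (600/well) carried RealTime-Glo reagents from seeding, with compound added after a 5 h settle at 37 C.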

[9] = A CellTox Green Cytotoxicity Assay to monitor cytotoxicity in HEK293 cells - 0 hour (AID 1224869; active = well fitted curve in the direction sought with a large enough effect in the repeat runs; an effect the other way counts as inactive or inconclusive; note: nearly all actives have a fitted effect of over 50% in size)
Outline: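 Read-out: fluorescence of a cell-impermeant cyanine dye staining DNA of dead cells, proportional to cytotoxicity. HEK293, 600 cells/well with reagent, compound (23 nL DMSO) added after 5 h; reads at 0, 8, 16, 24, 32, 40 h.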

[10] = qHTS assay to identify small molecule agonists of H2AX - cell viability counter screen (AID 1224847); note: top concentration of the series differs between compounds; nearly all actives have a fitted effect of over 30% in size
Outline: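 Compounds tested at 15 concentrations were incubated 3 hr at 37C with wild-type CHO-K1 cells; cellular ATP-based luminescence (CellTiter-Glo) indicated viability.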

Thyrotropin receptor (Homo sapiens), sequence (P16473 whole entry, looked up): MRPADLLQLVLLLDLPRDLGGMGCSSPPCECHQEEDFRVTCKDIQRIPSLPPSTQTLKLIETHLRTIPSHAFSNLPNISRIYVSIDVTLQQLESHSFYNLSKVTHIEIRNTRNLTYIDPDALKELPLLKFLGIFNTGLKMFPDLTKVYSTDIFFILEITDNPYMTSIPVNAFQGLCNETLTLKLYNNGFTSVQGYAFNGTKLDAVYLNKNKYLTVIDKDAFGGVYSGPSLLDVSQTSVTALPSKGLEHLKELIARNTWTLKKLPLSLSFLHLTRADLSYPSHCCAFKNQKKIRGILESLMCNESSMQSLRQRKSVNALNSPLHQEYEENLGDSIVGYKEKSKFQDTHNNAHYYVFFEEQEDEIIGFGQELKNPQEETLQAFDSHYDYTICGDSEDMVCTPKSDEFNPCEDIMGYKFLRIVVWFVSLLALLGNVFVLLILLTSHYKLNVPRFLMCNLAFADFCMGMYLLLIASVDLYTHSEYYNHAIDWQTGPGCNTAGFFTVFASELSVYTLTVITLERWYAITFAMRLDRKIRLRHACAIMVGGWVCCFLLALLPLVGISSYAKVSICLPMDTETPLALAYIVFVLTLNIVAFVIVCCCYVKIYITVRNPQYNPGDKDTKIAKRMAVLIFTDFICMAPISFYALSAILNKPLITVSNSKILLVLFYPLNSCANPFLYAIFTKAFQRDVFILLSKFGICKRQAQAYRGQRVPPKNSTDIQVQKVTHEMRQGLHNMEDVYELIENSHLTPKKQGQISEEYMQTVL

| SMILES | Potency [1] | Potency [2] | Potency [3] | outcome [4] | Potency [5] | activity change, positive = activation [6] | Potency [7] | Potency [8] | Potency [9] | Potency [10] |
| --- | --- | --- | --- | --- | --- | --- | --- | --- | --- | --- |
| CC(C)(C)c1ccc(OC(=O)c2ccccc2O)cc1 | inactive | inactive | inactive | inactive | inactive | 132% (active) | inactive | inactive | inactive |  |
| CCCCOc1cc(C(=O)NCCN(CC)CC)c2ccccc2n1 | inactive | inactive | inactive |  |  |  | inactive | 21.3 µM (active) | inactive | inactive |
| COC(=O)/C=C(/C)N | inactive | inactive | inactive |  | inactive | 7.53% [at 42.5 µM] | inactive | inactive | inactive | inactive |
| CC(C)(CO)[C@@H](O)C(=O)NCCC(=O)O | inactive | inactive | inactive |  | inactive | 7.16% | inactive | inactive | inactive | inactive |
| CN1CCC[C@@H]1Cc1c[nH]c2ccc(CCS(=O)(=O)c3ccccc3)cc12 | inactive | inactive | inactive | inactive | inactive | -4.97% [at 42.5 µM] | inactive | inactive | inactive |  |
| OCc1ccccc1O | inactive | inactive | inactive | inactive |  |  | inactive | inactive | inactive | inactive |
| Cc1onc(-c2ccccc2)c1C(=O)Cl | inactive | inactive | inactive |  |  |  | inactive | inactive |  | inactive |
| CCCc1c2oc(C(=O)O)cc(=O)c2cc2c(=O)cc(C(=O)O)n(CC)c12 | inactive | inactive | inactive |  | inactive | 1.31% [at 42.5 µM] | inactive | inactive | inactive | inactive |
| CCCCCCCCCC/C=C/C#N | inactive | inactive | inactive |  | inactive | -1.03% | inactive | inactive | inactive | inactive |
| CCCNC(C)C(=O)Nc1c(C)csc1C(=O)OC (configuration not stated) | inactive | inactive | inactive |  | inactive | -1.49% [at 42.5 µM] | inactive | inactive |  | inactive |
| CCOc1ccc(NS(=O)(=O)c2ccc(N)cc2)nn1 | inactive | inactive | inactive | inactive |  |  | inactive |  | inactive | inactive |
| COc1ccccc1OCC(O)COC(N)=O (configuration not stated) | inactive | inactive | inactive |  | inactive | 6.93% [at 42.5 µM] | inactive | inactive | inactive | inactive |
| CCN(CC)CCOc1ccc(Cc2ccccc2)cc1 | inactive | inactive | inactive | inactive |  |  | inactive |  | inactive | inactive |
| CNCCC(Oc1ccccc1OC)c1ccccc1 (configuration not stated) | inactive | inactive | inactive |  | inactive | -5.63% [at 42.5 µM] | inactive | inactive |  | inactive |
| O=c1[nH]c(=O)n([C@H]2C[C@H](O)[C@@H](CO)O2)cc1C(F)(F)F | inactive | inactive | 0.196 µM (active) |  |  | -26.8% [at 42.5 µM] | inactive | inactive |  | inactive |
| CC(=O)N(CC(O)CN(C(C)=O)c1c(I)c(C(=O)NCC(O)CO)c(I)c(C(=O)NCC(O)CO)c1I)c1c(I)c(C(=O)NCC(O)CO)c(I)c(C(=O)NCC(O)CO)c1I (configuration not stated) | inactive | inactive | inactive |  |  |  | inactive | inactive | inactive | inactive |
| CCC(=O)O[C@]1(C(=O)SCF)[C@H](C)C[C@H]2[C@@H]3C[C@H](F)C4=CC(=O)C=C[C@]4(C)[C@@]3(F)[C@@H](O)C[C@@]21C | inactive | inactive | inactive |  | inactive | -0.0041% [at 42.5 µM] | inactive | inactive | inactive | inactive |
| NC/C=C/C(=O)O | inactive | inactive | inactive |  | inactive | 6.36% [at 42.5 µM] | inactive | inactive | inactive | inactive |
| COc1ccc2nc(NC(=O)Nc3ccccc3)sc2c1 | inactive | 19 µM (active) | inactive |  |  |  | inactive | 5.35 µM (active) | inactive | inactive |
| c1ccc(CN(CC2=NCCN2)c2ccccc2)cc1 | inactive | inactive | inactive |  | inactive | -0.231% [at 42.5 µM] | inactive | inactive | inactive | inactive |
